The text below walks through data of publication PMC8222333, “AsCas12a ultra nuclease facilitates the rapid generation of therapeutic cell medicines”.

Targets include dAsCas12a S542R (Acidaminococcus sp., UniProt U2UMQ6 1-1307, S542R;D908A;E993A;D1235A); d-enCas12a (Acidaminococcus sp., UniProt U2UMQ6 1-1307, E174R;S542R;K548R;D908A;E993A;D1235A); d-enCas12a-Ultra (Acidaminococcus sp., UniProt U2UMQ6 1-1307, E174R;S542R;K548R;M537R;F870L;D908A;E993A;D1235A).
Common to all, as to test: Spec-seq (native PAGE EMSA with sequencing of bound and unbound); 25 mM Tris-HCl pH 7.4, 150 mM KCl, 5 mM MgCl2, 10% glycerol, 1 mM DTT, 40 ng/uL salmon sperm DNA; 400 nM Cas12a, 480 nM crRNA, 50 nM library, 37 C 1 h; native PAGE at room temperature; high values mean tight binding
Common to all, as to details: protein: recombinant
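Also: relative affinity from the bound to unbound sequence frequency ratio in Spec-seq.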

B1: TGAG (dsDNA)
DNA 1: GCTATCTAGTGCTCAGTACGCACTGTGAGAGGAAACTTCTGGCAGGACCAGGTCATGAGATCGGAAGAGCACACGTCTGAACTCCAGTCA
DNA 2: TGACTGGAGTTCAGACGTGTGCTCTTCCGATCTCATGACCTGGTCCTGCCAGAAGTTTCCTCTCACAGTGCGTACTGAGCACTAGATAGC
RNA: AAUUUCUACUCUUGUAGAUAGGAAACUUCUGGCAGGACC
Consider B1, for which the binding signal in the assay with dAsCas12a S542R is -8.4 lnKA; with d-enCas12a, -5.65 lnKA; in the assay with d-enCas12a-Ultra, -3.4 lnKA.

B2: GCGG (dsDNA)
DNA 1: GCTATCTAGTGCTCAGTACGCACTGGCGGAGGAAACTTCTGGCAGGACCAGGTCATGAGATCGGAAGAGCACACGTCTGAACTCCAGTCA
DNA 2: TGACTGGAGTTCAGACGTGTGCTCTTCCGATCTCATGACCTGGTCCTGCCAGAAGTTTCCTCCGCCAGTGCGTACTGAGCACTAGATAGC
RNA: AAUUUCUACUCUUGUAGAUAGGAAACUUCUGGCAGGACC
As for B2, the binding signal was -5.85 lnKA in the assay with d-enCas12a and -3.63 lnKA with d-enCas12a-Ultra.

B3: TGCG (dsDNA)
DNA 1: GCTATCTAGTGCTCAGTACGCACTGTGCGAGGAAACTTCTGGCAGGACCAGGTCATGAGATCGGAAGAGCACACGTCTGAACTCCAGTCA
DNA 2: TGACTGGAGTTCAGACGTGTGCTCTTCCGATCTCATGACCTGGTCCTGCCAGAAGTTTCCTCGCACAGTGCGTACTGAGCACTAGATAGC
RNA: AAUUUCUACUCUUGUAGAUAGGAAACUUCUGGCAGGACC
For the molecule B3, the binding signal with dAsCas12a S542R is -8.2 lnKA; with d-enCas12a, -3.38 lnKA; with d-enCas12a-Ultra, -0.977 lnKA.

B4: TGAT (dsDNA)
DNA 1: GCTATCTAGTGCTCAGTACGCACTGTGATAGGAAACTTCTGGCAGGACCAGGTCATGAGATCGGAAGAGCACACGTCTGAACTCCAGTCA
DNA 2: TGACTGGAGTTCAGACGTGTGCTCTTCCGATCTCATGACCTGGTCCTGCCAGAAGTTTCCTATCACAGTGCGTACTGAGCACTAGATAGC
RNA: AAUUUCUACUCUUGUAGAUAGGAAACUUCUGGCAGGACC
For the molecule B4, the values for the binding signal in the assay with dAsCas12a S542R, with d-enCas12a and with d-enCas12a-Ultra were -8.47 lnKA, -5.85 lnKA and -3.37 lnKA, respectively.

B5: ACGC (dsDNA)
DNA 1: GCTATCTAGTGCTCAGTACGCACTGACGCAGGAAACTTCTGGCAGGACCAGGTCATGAGATCGGAAGAGCACACGTCTGAACTCCAGTCA
DNA 2: TGACTGGAGTTCAGACGTGTGCTCTTCCGATCTCATGACCTGGTCCTGCCAGAAGTTTCCTGCGTCAGTGCGTACTGAGCACTAGATAGC
RNA: AAUUUCUACUCUUGUAGAUAGGAAACUUCUGGCAGGACC
For the molecule B5, the binding signal with d-enCas12a was -5.66 lnKA; with d-enCas12a-Ultra, -3.42 lnKA.

B6: AAGC (dsDNA)
DNA 1: GCTATCTAGTGCTCAGTACGCACTGAAGCAGGAAACTTCTGGCAGGACCAGGTCATGAGATCGGAAGAGCACACGTCTGAACTCCAGTCA
DNA 2: TGACTGGAGTTCAGACGTGTGCTCTTCCGATCTCATGACCTGGTCCTGCCAGAAGTTTCCTGCTTCAGTGCGTACTGAGCACTAGATAGC
RNA: AAUUUCUACUCUUGUAGAUAGGAAACUUCUGGCAGGACC
For B6, the binding signal with d-enCas12a was -5.85 lnKA; with d-enCas12a-Ultra, -3.34 lnKA.

B7: TGGG (dsDNA)
DNA 1: GCTATCTAGTGCTCAGTACGCACTGTGGGAGGAAACTTCTGGCAGGACCAGGTCATGAGATCGGAAGAGCACACGTCTGAACTCCAGTCA
DNA 2: TGACTGGAGTTCAGACGTGTGCTCTTCCGATCTCATGACCTGGTCCTGCCAGAAGTTTCCTCCCACAGTGCGTACTGAGCACTAGATAGC
RNA: AAUUUCUACUCUUGUAGAUAGGAAACUUCUGGCAGGACC
With B7, the binding signal was -8.57 lnKA with dAsCas12a S542R, -5.93 lnKA in the assay with d-enCas12a and -3.42 lnKA with d-enCas12a-Ultra.

B8: TGGC (dsDNA)
DNA 1: GCTATCTAGTGCTCAGTACGCACTGTGGCAGGAAACTTCTGGCAGGACCAGGTCATGAGATCGGAAGAGCACACGTCTGAACTCCAGTCA
DNA 2: TGACTGGAGTTCAGACGTGTGCTCTTCCGATCTCATGACCTGGTCCTGCCAGAAGTTTCCTGCCACAGTGCGTACTGAGCACTAGATAGC
RNA: AAUUUCUACUCUUGUAGAUAGGAAACUUCUGGCAGGACC
On to B8, for which the figures for the binding signal in the assay with dAsCas12a S542R, in the assay with d-enCas12a and with d-enCas12a-Ultra were -8.19 lnKA, -5.4 lnKA and -3.03 lnKA, respectively.

B9: TGCT (dsDNA)
DNA 1: GCTATCTAGTGCTCAGTACGCACTGTGCTAGGAAACTTCTGGCAGGACCAGGTCATGAGATCGGAAGAGCACACGTCTGAACTCCAGTCA
DNA 2: TGACTGGAGTTCAGACGTGTGCTCTTCCGATCTCATGACCTGGTCCTGCCAGAAGTTTCCTAGCACAGTGCGTACTGAGCACTAGATAGC
RNA: AAUUUCUACUCUUGUAGAUAGGAAACUUCUGGCAGGACC
Consider B9, for which the binding signal in the assay with dAsCas12a S542R was -8.2 lnKA; with d-enCas12a it was -4 lnKA; with d-enCas12a-Ultra, -1.2 lnKA.

B10: GTAC (dsDNA)
DNA 1: GCTATCTAGTGCTCAGTACGCACTGGTACAGGAAACTTCTGGCAGGACCAGGTCATGAGATCGGAAGAGCACACGTCTGAACTCCAGTCA
DNA 2: TGACTGGAGTTCAGACGTGTGCTCTTCCGATCTCATGACCTGGTCCTGCCAGAAGTTTCCTGTACCAGTGCGTACTGAGCACTAGATAGC
RNA: AAUUUCUACUCUUGUAGAUAGGAAACUUCUGGCAGGACC
Turning to B10, the results for the binding signal with d-enCas12a and with d-enCas12a-Ultra were -5 lnKA and -1.95 lnKA, respectively.
